# According to PubChem BioAssay AID720700 (The Scripps Research Institute Molecular Screening Center, 2013):
# Screen size: about 370,000 compounds; about 3,100 (0.84%) were called active. Shown is part of a subset that was picked to be rich in actives. A number with no mark means an inactive call. Cut-off read from the data, not from the text of the source: active = inhibition above about 9.5%; inactive = the rest.
# Molecular target: 1-phosphatidylinositol 4,5-bisphosphate phosphodiesterase gamma-1 (Homo sapiens) (UniProt P19174)
# Experiment: blockers of human PLCG1 activity – biochemical, fluorescence, purified enzyme, primary screen (AID 720700)
# Conditions: purified PLC-gamma1, fluorogenic substrate, at 12.2 µM, hits give high values
# Sequence of 1-phosphatidylinositol 4,5-bisphosphate phosphodiesterase gamma-1 (Homo sapiens) (P19174 whole entry, looked up): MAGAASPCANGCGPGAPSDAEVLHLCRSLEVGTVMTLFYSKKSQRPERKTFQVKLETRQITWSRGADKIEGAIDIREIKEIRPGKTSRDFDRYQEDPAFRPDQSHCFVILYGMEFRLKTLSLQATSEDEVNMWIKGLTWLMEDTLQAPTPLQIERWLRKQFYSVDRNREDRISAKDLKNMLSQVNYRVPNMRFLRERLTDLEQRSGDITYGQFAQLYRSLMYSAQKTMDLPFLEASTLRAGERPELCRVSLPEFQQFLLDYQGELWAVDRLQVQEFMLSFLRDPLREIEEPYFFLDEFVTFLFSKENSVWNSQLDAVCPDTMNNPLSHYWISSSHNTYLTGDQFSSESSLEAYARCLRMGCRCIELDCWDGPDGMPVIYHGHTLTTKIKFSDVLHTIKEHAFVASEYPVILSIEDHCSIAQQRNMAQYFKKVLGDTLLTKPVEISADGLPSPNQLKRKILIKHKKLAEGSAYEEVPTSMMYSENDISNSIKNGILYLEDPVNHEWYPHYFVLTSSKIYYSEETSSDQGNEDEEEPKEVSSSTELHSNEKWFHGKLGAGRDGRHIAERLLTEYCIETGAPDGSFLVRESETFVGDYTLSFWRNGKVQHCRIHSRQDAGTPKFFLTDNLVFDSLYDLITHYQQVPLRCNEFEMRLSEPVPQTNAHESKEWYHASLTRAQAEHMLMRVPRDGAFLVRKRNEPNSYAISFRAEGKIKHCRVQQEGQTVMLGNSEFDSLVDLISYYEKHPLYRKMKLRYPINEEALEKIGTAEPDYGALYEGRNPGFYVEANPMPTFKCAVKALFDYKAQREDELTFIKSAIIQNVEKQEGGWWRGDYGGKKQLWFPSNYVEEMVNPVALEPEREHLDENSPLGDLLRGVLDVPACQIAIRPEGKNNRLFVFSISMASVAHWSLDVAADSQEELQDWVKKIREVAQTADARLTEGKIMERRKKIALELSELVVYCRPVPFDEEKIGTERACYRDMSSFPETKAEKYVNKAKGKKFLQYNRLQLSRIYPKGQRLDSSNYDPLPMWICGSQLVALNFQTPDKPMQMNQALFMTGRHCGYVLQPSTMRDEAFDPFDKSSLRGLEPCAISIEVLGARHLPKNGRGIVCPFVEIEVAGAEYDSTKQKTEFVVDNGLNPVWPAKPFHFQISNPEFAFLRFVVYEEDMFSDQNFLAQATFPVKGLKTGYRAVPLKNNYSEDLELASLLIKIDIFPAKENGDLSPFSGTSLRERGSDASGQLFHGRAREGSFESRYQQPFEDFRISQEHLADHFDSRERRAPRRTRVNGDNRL
row,Compound,inhibition
1,Cc1ccc(C=O)c([B-](F)(F)F)c1,9.66% (active)
2,COc1ccc(N2CCN(CCNS(=O)(=O)c3ccc(C(C)(C)C)cc3)CC2)cc1,-1.02%
3,O=C1CCC2(CCC(c3ccc(Cl)cc3)CC2)N1CCO (centres undefined),1.68%
4,COc1ccc(-c2cc(-c3nnc(SCC(=O)Nc4cccc5ccccc45)n3N)[nH]n2)cc1,-0.07%
5,CNC(=O)c1ccc(NC(=O)c2cccc(C(F)(F)F)c2)cc1,14.4% (active)
6,O=S(=O)(c1ccccc1)N1CCC(c2nc3ccccc3o2)CC1,-4.98%
7,CCCCN=C1N/C(=C\c2ccco2)C(=O)N1c1ccccc1,-18.1%
8,C=CCSC(CC)(CC)C(N)=O,11.9% (active)
9,COc1cc(NC(=O)C2CCCN(S(=O)(=O)c3ccc(C(C)(C)C)cc3)C2)cc(OC)c1 (centres undefined),0.39%
10,CC(C)N1CCCCC(NC(=O)c2ccc3ccccc3c2)C1=O (centres undefined),-1.22%
11,CN(C(N)=NC(=O)/C=C/c1ccccc1)C(C#Cc1ccccc1)Cc1ccccc1 (centres undefined),-3.61%
12,COc1ccc(CCNC2=CC(=O)CC(C)(C)C2)cc1,1.19%
13,CCCCn1c(SCC(=O)N2CCCC2=O)nc2cc(S(N)(=O)=O)ccc21,9.56% (active)
14,C=CCN1C(=O)[C@@H](CC(=O)NCCCOCCCC)[C@]2(C(=O)OCC)CCCCC/C=C/12,-1.4%
15,O=C1CCC(C(=O)OCC(=O)Nc2ccc(OC(F)F)cc2)=NN1,3.57%
16,O=C(C1CCCN1S(=O)(=O)c1ccccc1)N1CCc2ccccc2C1 (centres undefined),-1.86%
17,COCCCNC(=O)C1CC(=O)N(CCc2ccccc2)C1 (centres undefined),7.12%
18,O=C1CC[C@@]23CCCN2C(=O)CCC[C@H]3[C@H]1Cc1ccccc1,0.07%
19,Cc1cc(NS(=O)(=O)c2ccc(NC(=O)CSc3nnc(-c4ccc(C(C)(C)C)cc4)n3Cc3ccco3)cc2)nc(C)n1,-1.67%
20,Cc1ccc(-n2c(SCC(=O)Nc3ccc(S(=O)(=O)Nc4nccs4)cc3)nnc2-c2cccnc2)cc1,6.23%
21,COC(=O)[C@]12C[C@H](CC(=O)NCc3cccs3)C(=O)N(CCc3ccc(OC)c(OC)c3)C1=C[C@H](C(C)C)O[C@@H]2C1CC1,0.22%
22,Cc1cc(C)cc(N(CC(=O)NCCSCc2ccco2)S(C)(=O)=O)c1,2.48%

row,Compound,inhibition
1,COCCCN(C(=S)Nc1c(C)cc(C)cc1C)C(C)c1ccncc1 (centres undefined),12.6% (active)
2,Cc1ccc(-n2ncc3c2CC(C)(C)CC3NC(=O)Cc2c(C)noc2C)cc1 (centres undefined),0.61%
3,Cc1ccc(C(=O)N2CCCC2)c(F)c1F,2.59%
4,CN(C(=O)CSc1nnc(N)s1)c1c(N)n(Cc2ccccc2)c(=O)[nH]c1=O,-0.92%
5,CCOc1ccccc1NC(=O)CCN1CCN(S(=O)(=O)c2ccc(OC)cc2)CC1,10.4% (active)
6,CCOc1ccc(-n2c(SCC(=O)Nc3cc(C)c(NC(=O)c4ccccc4)cc3OC)nnc2-c2cccc(Cl)c2)cc1,-13.8%
7,Cc1ccnc(SCC(=O)Nc2cccc(S(=O)(=O)N3CCOCC3)c2)n1,1.32%
8,Cc1cc(C)c(NC(=O)CN2CCOCCOCCOCCOCC2)c(C)c1,14% (active)
9,CSc1nccc(NC(=O)c2ccc(C(C)(C)C)cc2)n1,7.02%
10,CC(N=Cc1nc(-c2ccccc2)oc1O)c1ccccc1 (centres undefined),14.1% (active)
11,Cc1cc(C)c(NC(=O)CN2CCCCCC2)c(C)c1,4.73%
12,COC(=O)C[C@@H]1CC[C@H]2[C@@H](COc3ccc(NS(=O)(=O)CC(F)(F)F)cc3C(=O)N2C)O1,0.55%
13,C=CCN1[C@@H](Cc2ccccc2)COc2cccc(N3CCSCC3)c2S1(=O)=O,1.11%
14,CC(=O)c1cc(-c2ccc3ccccc3c2)c(=O)n2c1CCC2,-43.4%
15,CN(C)Cc1cn(-c2ccc(-c3noc4c3C(=O)N(CC(=O)N3CCOCC3)CC4)cc2)nn1,-16.7%
16,CC(=O)c1cccc(OCC(=O)OCC(=O)Nc2cc(S(=O)(=O)N3CCCCC3)ccc2C)c1,1.9%
17,CCCCc1nc2ccccc2c(NC(=O)CN2CCN(C)CC2)c1CCC,31.4% (active)
18,O=C(C(c1ccccc1)c1ccccc1)N1CCN(CC(O)COc2ccccc2)CC1 (centres undefined),9.59% (active)
19,CN[C@H]1C[C@H]2c3cc(N4CCOCC4)ccc3CCN2C[C@H]1[C@H](C)O,-7.18%
20,COC(=O)C[C@@H]1CC[C@@H]2[C@@H](COc3ccc(NC(=O)Nc4ccc(F)c(F)c4)cc3C(=O)N2C)O1,1.9%
21,Cc1ccc(CN2CCCCC(NC(=O)C3CCCCC3)C2=O)cc1 (centres undefined),7.08%
22,COCCCNC(=O)C1CC(=O)N(c2ccc(C)cc2)C1 (centres undefined),-0.12%
